# Assay outcomes: PubChem, National Center for Advancing Translational Sciences (NCATS)
# Rows were chosen to be rich in hits. Some 20% of all compounds tested hit in one or more screens of this group.
# Pf growth 48h = Primary qHTS for delayed death inhibitors of the malarial parasite plastid, 48 hour incubation; P. falciparum luciferase growth in erythrocytes, 48 h; Potency, µM (titrated, usually from 28.7 µM), inactives show top-dose activity change, negative = inhibition, usual class: inhibitors; 310,000 compounds, 5.9% hits; also: potency is read from the fitted curve at half-maximal effect; % is scaled to controls: 0 for no effect and ±100 for the full control effect
#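 Luciferase-expressing parasites in RBCs, 2% Hct / 0.1% parasitemia final; RPMI 1640 + 0.5% Albumax; 37 C, 5% CO2, one generation; luminescence read-out, lower signal = inhibition.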
# HCMV antiviral = qHTS Assay for inhibitors of the human cytomegalovirus (HCMV) | 410,000 compounds, 4.5% hits | AID 1259415, 2018 | activity change, negative = inhibition, % at 57.5 µM | HFF cells, HCMV-luciferase reporter, 72 h; hits give low values; in the data active = activity change below about -60%; inconclusive = no clear call, values can overlap the other calls; inactive = above about -39%; also: % is scaled to controls: 0 for no effect and ±100 for the full control effect
#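 HFF cells seeded 16 h at 37C, treated with compounds, infected with luciferase-reporter HCMV at MOI 1 PFU/cell; luciferase read at 72 h post infection, normalized to buffer-only and Salinomycin controls.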
# CHX counter = Cycloheximide Counterscreen for Small Molecule Inhibitors of Shiga Toxin; cell reporter, cycloheximide protein synthesis inhibition counterscreen; max response, %; 300,000 compounds, 12% hits; AID 2314, 2010; in the data active = max response mostly above about 13%, no sharp cut-off; inactive = mostly below about 14%; also: read at 38.3 µM for the half of the compounds with a filed dose; 0% is about no effect
# Pf growth 96h = Primary qHTS for delayed death inhibitors of the malarial parasite plastid, 96 hour incubation; P. falciparum luciferase reporter growth, 96 h; Potency, µM (titrated, usually from 28.7 µM), without a hit: at the highest dose activity change, negative = inhibition, most hits filed as inhibitors; 320,000 compounds, 6.9% hits; AID 504834, 2011; also: potency is read from the fitted curve at half-maximal effect; % is scaled to controls: 0 for no effect and ±100 for the full control effect
#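 Plates of compound plus infected erythrocytes (2% hematocrit, 0.05% parasitemia final) incubate 96 hours, 37 C, 5% CO2. Detection reagent added; reduced luminescence from the parasites' luciferase reporter flags inhibition.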
# Shiga inhibitor = A qHTS for Small Molecule Inhibitors of Shiga Toxin; Vero cells, Shiga toxin protein synthesis inhibition reporter; 290,000 compounds, 9.2% hits; AID 2315, 2010; inhibition, % at 38.7 µM; in the data active = inhibition mostly above about 28%, no sharp cut-off; inactive = mostly below about 43%; also: 0% is about no effect
# An asterisk follows results filed as active; ? = inconclusive; nt = no result shown; [ ] = dose if it differs, or a comment. Unless noted, calls follow the shape of the dose curve; as a rule, active = well fitted inhibition curve with a large enough effect; inconclusive = small, poorly fitted or top-dose-only effect, or another doubt; inactive = no such curve, though single readings can be large or run the other way.
SMILES,Pf growth 48h,HCMV antiviral,CHX counter,Pf growth 96h,Shiga inhibitor
COc1ccc(/C=C/c2onc(C)c2S(=O)(=O)N2CCC(C(=O)N3CCC(C)CC3)CC2)cc1,?,?,-4.5,?,-5.2
COc1ccc(N(CC(=O)NCCSc2ccccn2)S(=O)(=O)c2ccccc2)cc1OC,-23.5%,123.6,6.5,-23.3%,-1.4
CN(C)c1ccc2c(=O)c3ccccc3oc2n1,nt,98.3,nt,nt,nt
CCCSc1ccc([C@@H]2[C@@H]3C(=O)N(C)C(=O)[C@@H]3[C@]3(C(=O)OC)CCCCN23)cc1OC,13.1µM*,5.5,nt,?,nt
O=C(CCCCCN1C(=O)CCC1=O)Nc1ccc(Br)cc1F,18.6%,2.1,-1.8,1.04µM*,18.1
Cc1nn(CC(=O)NCc2ccc(F)cc2)c2ccccc12,nt,22.6,nt,nt,nt
COc1ccc(OC)c(NC(=O)CCN2CC(C)OC(C)C2)c1 (centres undefined),-11.7%,42.1,-1.9,1.85µM*,22.5
CCC(C)(C)n1nnnc1C(c1ccc2ncccc2c1)N1CCN2CCCC2C1 (centres undefined),10.4µM*,-30.4,-3.6,142.1%,-5.1
Cc1nc2ccccc2c2c1C(=O)NC2=O,20.6%,nt,-1.7,31.5%,0.9
CCOC(=O)CCc1c(C)c2ccc(OCC(=O)N(CC)CC)c(C)c2oc1=O,10.4µM*,3.7,3.9,nt,-10.8
CC(C)(C)OC(=O)N1CCCC(C(=O)Nc2cccc(C(=O)N3CCCC3)c2)C1 (centres undefined),nt,2.6,nt,nt,nt
NN=C1c2cc([N+](=O)[O-])ccc2-c2ccc([N+](=O)[O-])cc21,5.0%,nt,7.6,?,-2.4
CCO[C@H]1OC(C(=O)N2CCN(Cc3ccc4c(c3)OCO4)CC2)=C[C@@H](c2ccc3c(c2)OCO3)[C@@H]1CCCO,5.86µM*,-12.8,-1.4,13.1µM*,-3.0
CCOc1ccc(C(=O)c2cn(Cc3ccccc3)c3c(F)cc(F)cc3c2=O)cc1,nt,-20.9,nt,nt,nt
COc1ccc(/C(C)=N/NC(=O)c2ccc(CSc3nncn3C)cc2)cc1,?,2.0,5.9,4.15µM*,-6.0
O=C(NCCc1ccc(F)cc1)c1cc(=O)c2ccccc2o1,8.0%,-39.8,24.9*,-27.1%,29.9
CSCCOC(=O)COc1ccc(/C=N/NC(=O)c2nn(C)cc2Cl)cc1,0.0%,?,28.1*,-34.6%,59.1*
COc1ccc(OC)c(-c2noc(N3CCN(c4ccc(Cl)cc4)CC3)n2)c1,nt,-26.2,nt,nt,nt
Nc1nc(CCOc2ccc(F)cc2)cs1,203.9%,12.8,33.4*,136.5%,153.8*
O=C(Nc1c(-c2ccc3c(c2)OCO3)[nH][nH]c1=O)c1cnccn1,nt,21.5,nt,nt,nt
Cc1cc2nc(N3CCN(C(=O)c4ccco4)CC3)sc2cc1C,-12.4%,15.0,nt,-24.5%,nt
CN(C)c1ccc(CNS(=O)(=O)c2ccc(-c3cc(C(F)(F)F)on3)s2)cc1,nt,-25.9,nt,nt,nt
O=C(NCCc1ccccc1)C1CCC(CNS(=O)(=O)c2ccc(F)cc2)CC1 (centres undefined),10.7%,1.3,16.1*,?,16.5
Nc1c(C(=O)Nc2ccccc2)c2nc3ccccc3nc2n1-c1ccc(O)cc1,13.1µM*,3.3,-1.7,-18.8%,13.1
COCCNC(=S)N/N=C/c1c2ccccc2cc2ccccc12,6.57µM*,-13.2,7.1,3.7µM*,40.3
SMILES,Pf growth 48h,HCMV antiviral,CHX counter,Pf growth 96h,Shiga inhibitor
N#Cc1ccccc1NC(=O)c1cc(=O)c2ccccc2o1,94.5%,26.1,19.0,265.7%,58.9*
COc1ccc(CCNC(=O)c2csc3c2CCCC3)cc1OC,-1.7%,-33.9,-2.3,-5.1%,-19.6
Cn1cc(CCCBr)c2ccccc21,nt,9.7,nt,nt,nt
N/C(=N\OC(=O)Cc1ccccc1[N+](=O)[O-])c1cccc(Br)c1,23.5%,-18.5,18.4*,27.3%,27.2
O=C(c1ccco1)N1CCN(CC(O)Cn2c3ccccc3c3ccccc32)CC1 (centres undefined),nt,72.1,8.6,?,25.4
CC(=O)c1cccc(NC(=O)c2cc(=O)[nH]c3ccccc23)c1,3.0%[0.00184 µM],32.1,-3.7,26.0%,23.0
CCOC(=O)c1c(NC(=O)c2cc(-c3ccc(Br)cc3)on2)sc(C(C)=O)c1C,nt,12.3,nt,nt,nt
